Records with an inconclusive call do not appear. The source made the active and inactive calls. Unless noted, the call rests on the fitted dose curve; in most records, active means well fitted curve in the direction sought with a large enough effect in the repeat runs; inconclusive means weak or mixed curves; inactive means no such curve, though single readings can be large; an effect the other way counts as inactive or inconclusive.
Legend:
[1] = qHTS assay for small molecule agonists of the p53 signaling pathway (AID 651631; calls by dose curve; further: nearly all actives have a fitted effect of over 15% in size)
In short: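 HCT-116 cells carrying a stable p53 response element–beta-lactamase reporter were plated, rested 5 h at 37 °C, then exposed to compound in DMSO for 16 h at 37 °C; reporter activity was read as FRET substrate fluorescence after 2 h at room temperature.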

[2] = qHTS assay for small molecules that induce genotoxicity in human embryonic kidney cells expressing luciferase-tagged ATAD5 (AID 651632); further: nearly all actives have a fitted effect of over 15% in size; further: potency means the concentration at half of the fitted maximal effect
In short: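 Genotoxicity read-out via ATAD5-luciferase: HEK293T cells, 16 hr compound incubation at 37C, Amplite detection.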

[3] = qHTS assay for small molecule agonists of the p53 signaling pathway - cell viability (AID 651633; calls by dose curve; further: series mostly up to about 83 µM; nearly all actives have a fitted effect of over 30% in size)
In short: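 p53RE-bla cells, seeded at 4,000 per well and rested 5 h at 37 C/5% CO2, received compounds in DMSO for 16 h at 37 C. CellTiter-Glo was then added, and luminescence was read after 30 min at room temperature to gauge cytotoxicity.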

[4] = qHTS assay for small molecules that induce genotoxicity in human embryonic kidney cells expressing luciferase-tagged ATAD5 - cell viability (AID 651634; calls by dose curve; further: nearly all actives have a fitted effect of over 25% in size)
In short: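 Live-cell protease activity (CellTiter-Fluor, fluorescence) indicates viability. HEK293T cells with luciferase-tagged ATAD5; 15.5 hr compound treatment at 37C.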

[5] = qHTS assay for small molecule disruptors of the mitochondrial membrane potential - cell viability (AID 720634; calls by dose curve;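 further: human HepG2 liver cancer cells; series mostly up to about 83 µM; nearly all actives have a fitted effect of over 20% in size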)
In short: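 Human hepatoma HepG2 cells were treated for 1 hr with test chemicals, then given m-MPI dye and CellTiter-Glo. Cell viability reflects luminescence proportional to cellular ATP.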

[6] = qHTS assay to test for compound auto fluorescence at 590 nm (red) in HepG2 cells (AID 720674)
In short: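 Intrinsic compound fluorescence in the red window (Ex/Em 540/590 nm) is measured in attached HepG2 cells exposed for 1 hr, DMSO vehicle as baseline, benchmarked to Rose Bengal sodium.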

[7] = qHTS assay to test for compound auto fluorescence at 535 nm (green) in HepG2 cells (AID 720675)
[8] = qHTS assay to test for compound auto fluorescence at 590 nm (red) in HEK293 cells (AID 720679)
In short: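 Red-channel autofluorescence (Ex/Em 540/590 nm; Rose Bengal sodium reference) was measured after overnight 37C, 5% CO2 exposure of attached HEK293 cells, 2,000 per well in medium with 10% dialyzed FBS.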

[9] = qHTS assay to test for compound auto fluorescence at 460 nm (blue) in HEK293 cells (AID 720678)
In short: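 Blue-channel (Ex/Em 405/460 nm) intensity measured in HEK293 cultures after overnight compound exposure at 37C; signal expressed relative to triamterene. Cells plated 2,000 per well in 10% dialyzed FBS medium and allowed 4-5 hr to attach.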

[10] = qHTS assay for small molecule disruptors of the mitochondrial membrane potential (AID 720635); further: potency means the concentration at half of the fitted maximal effect
In short: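 HepG2 cells (2,000/well) attached overnight at 37C, then took compound for 1 hr at 37C, 5% CO2. Mito-MPS dye was added for 30 min; fluorescence was read at 490/535 nm (monomers) and 540/590 nm (aggregates).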
On the % scale 0 is the no-effect control and ±100 the full control effect.

OCCCCCCO
inactive: Potency [1] | Potency [2] | Potency [3] | Potency [4] | Potency [5] | outcome [6] | outcome [7] | outcome [8]

C1COCCO1
inactive: Potency [1] | Potency [2] | Potency [3] | Potency [4] | outcome [6] | outcome [7] | outcome [8]

OC1OC[C@@H](O)[C@H](O)[C@H]1O (some centres not stated)
inactive: Potency [1] | Potency [2] | Potency [3] | Potency [4] | Potency [5] | outcome [6] | outcome [7] | Potency [9] | outcome [8]

OCC(O)[C@@H](O)[C@H](O)[C@H](O)CO[C@H]1O[C@H](CO)[C@@H](O)[C@H](O)[C@H]1O (some centres not stated)
inactive: Potency [1] | Potency [2] | Potency [3] | Potency [4] | Potency [5] | outcome [6] | outcome [7] | outcome [8]

CC(=O)CCc1ccc(O)cc1
inactive: Potency [1] | Potency [2] | Potency [3] | Potency [4] | outcome [6] | outcome [7] | Potency [9] | outcome [8]

COc1cccc(OC)c1
inactive: Potency [1] | Potency [2] | Potency [3] | Potency [4] | Potency [5] | outcome [6] | outcome [7] | outcome [8]

Oc1ccc2c(c1)OC[C@@H](N1CCC(O)(c3ccc(F)cc3)CC1)[C@H]2O
inactive: Potency [1] | Potency [3] | Potency [4] | outcome [6] | outcome [7] | outcome [8]
active: Potency [2] 7.5 µM | Potency [10] 33.5 µM

CCCCCOC(=O)Nc1nc(=O)n([C@@H]2O[C@H](C)[C@@H](O)[C@H]2O)cc1F
inactive: Potency [1] | Potency [2] | Potency [3] | Potency [4] | Potency [5] | outcome [6] | outcome [7] | Potency [9] | outcome [8]

CCC(C)OC(=O)N1CCCCC1CCO (configuration not stated)
inactive: Potency [1] | Potency [2] | Potency [3] | Potency [4] | Potency [5] | outcome [6] | outcome [7] | Potency [9] | outcome [8]

Cn1ccc2cc3c(cc21)CCN3C(=O)Nc1cccnc1
active: Potency [2] 11.9 µM
inactive: Potency [1] | Potency [3] | Potency [4] | Potency [5] | outcome [6] | outcome [7] | outcome [8]

CCCOCC(C)OCC(C)O (configuration not stated)
inactive: Potency [1] | Potency [3] | Potency [4] | Potency [5] | outcome [6] | outcome [7] | outcome [8]

CCCCCCC(=O)OCC
inactive: Potency [1] | Potency [2] | Potency [3] | Potency [4] | Potency [5] | outcome [6] | outcome [7] | Potency [9] | outcome [8]

CCCCNc1ccccc1
inactive: Potency [1] | Potency [2] | Potency [3] | Potency [4] | Potency [5] | outcome [6] | outcome [7] | outcome [8]

NS(=O)(=O)c1cc(C2(O)NC(=O)c3ccccc32)ccc1Cl (configuration not stated)
inactive: Potency [1] | Potency [2] | Potency [3] | Potency [4] | Potency [5] | fluorescence, relative to Rose Bengal [6] -0.645% [at 18.6 µM] | fluorescence, % of fluorescein control [7] 7.3e-05% [at 18.6 µM] | fluorescence, % of fluorescent control [8] 0.0283% [at 18.6 µM]

COC[C@H](c1ccc(C(F)(F)F)cc1)N1CCN(C2(C)CCN(C(=O)c3c(C)ncnc3C)CC2)C[C@H]1C
inactive: Potency [1] | Potency [2] | Potency [3] | Potency [4] | Potency [5] | outcome [6] | outcome [7] | Potency [9] | outcome [8]

CCN1CCCC1CNC(=O)c1cc(S(N)(=O)=O)ccc1OC (configuration not stated)
inactive: Potency [1] | Potency [2] | Potency [3] | Potency [4] | Potency [5] | outcome [6] | outcome [7] | Potency [9] | outcome [8]

CN(C)N=Nc1ccccc1
inactive: Potency [1] | Potency [2] | Potency [3] | Potency [5] | outcome [6] | outcome [7] | Potency [9] | outcome [8]

CCCCCCOC(=O)c1ccccc1O
inactive: Potency [1] | Potency [2] | Potency [3] | Potency [4] | Potency [5] | outcome [6] | outcome [7] | Potency [9] | outcome [8]

c1ccc(SCCSc2ccccc2)cc1
inactive: Potency [1] | Potency [3] | Potency [4] | Potency [5] | outcome [6] | outcome [7] | Potency [9] | outcome [8]

CCCCN(CCO)CCO
inactive: Potency [1] | Potency [2] | Potency [3] | Potency [4] | Potency [5] | outcome [6] | outcome [7] | outcome [8]

CCO[Si](CCCN=C=O)(OCC)OCC
inactive: Potency [1] | Potency [2] | Potency [3] | Potency [4] | outcome [6] | outcome [7] | outcome [8]

COc1ccc(N=[N+]([O-])c2ccc(OC)cc2)cc1
active: Potency [2] 0.136 µM | Potency [10] 27 µM
inactive: Potency [1] | Potency [3] | Potency [4] | outcome [6] | outcome [7] | outcome [8]

CC(C)CCCC(C)CCCC(C)CCCCC(C)CCCC(C)CCCC(C)C (configuration not stated)
inactive: Potency [2] | Potency [3] | Potency [4] | Potency [5] | outcome [6] | outcome [7] | Potency [9] | outcome [8]

C=CCOCC(O)CS(=O)(=O)O (configuration not stated)
inactive: Potency [2] | Potency [3] | Potency [4] | Potency [5] | outcome [6] | outcome [7] | Potency [9] | outcome [8]

C=C(C)[C@@H]1CCC2=CC(=O)C[C@@H](C)[C@]2(C)C1
inactive: Potency [2] | Potency [3] | Potency [4] | Potency [5] | outcome [6] | outcome [7] | Potency [9] | outcome [8]

CC(C)(C)N(CCO)CCO
inactive: Potency [2] | Potency [3] | Potency [4] | Potency [5] | Potency [10] | outcome [6] | outcome [7] | Potency [9] | outcome [8]

c1cc(CN2CCCCC2)cc(OCCCNc2nc3ccccc3s2)c1
inactive: Potency [2] | Potency [3] | Potency [4] | Potency [5] | outcome [6] | outcome [7] | Potency [9] | outcome [8]

O=C(O)c1cccc(C(=O)O)n1
inactive: Potency [2] | Potency [3] | Potency [4] | Potency [5] | Potency [10] | outcome [6] | outcome [7] | Potency [9] | outcome [8]

CC1=CCC2C(C1)C2(C)C (configuration not stated)
inactive: Potency [2] | Potency [3] | Potency [4] | Potency [5] | outcome [6] | outcome [7] | Potency [9] | outcome [8]
active: Potency [10] 48.6 µM

CCCCOCC(C)OCC(C)O (configuration not stated)
inactive: Potency [2] | Potency [3] | Potency [4] | Potency [5] | Potency [10] | outcome [6] | outcome [7] | Potency [9] | outcome [8]

CCN(CC)S(=O)(=O)c1ccc(C(=O)O)cc1
inactive: Potency [2] | Potency [3] | Potency [4] | Potency [5] | outcome [6] | outcome [7] | Potency [9] | outcome [8]

CCN(CC)C(=O)c1ccc(O)c(OC)c1
inactive: Potency [2] | Potency [3] | Potency [4] | Potency [5] | Potency [10] | outcome [6] | outcome [7] | Potency [9] | outcome [8]

COc1ccc(COC=O)cc1
inactive: Potency [2] | Potency [3] | Potency [4] | Potency [5] | Potency [10] | outcome [6] | outcome [7] | Potency [9] | outcome [8]

Cc1ccc(N)cc1[N+](=O)[O-]
inactive: Potency [2] | Potency [3] | Potency [4] | Potency [5] | Potency [10] | outcome [6] | outcome [7] | Potency [9] | outcome [8]

CC(C)c1cccc(C(C)C)c1N
inactive: Potency [2] | Potency [3] | Potency [4] | Potency [5] | Potency [10] | outcome [6] | outcome [7] | outcome [8]

CC(C)(C)C(=O)/C=C/c1ccc(Cl)cc1
inactive: Potency [2] | Potency [3] | Potency [4] | Potency [5] | outcome [6] | outcome [7] | Potency [9] | outcome [8]

NC(=S)Nc1cccc2ccccc12
inactive: activation [2] 1.78% [at 8.08 µM] | activity change, negative = cytotoxicity [3] -14.4% [at 8.08 µM] | activity, negative = cytotoxicity [4] -8.88% [at 8.08 µM] | activity change, negative = cytotoxicity [5] 7.63% [at 8.08 µM] | ratio activity, negative = MMP loss [10] -26.9% [at 8.08 µM] | fluorescence, relative to Rose Bengal [6] -0.163% [at 3.72 µM] | fluorescence, % of fluorescein control [7] 0.0274% [at 3.72 µM] | fluorescence, % of triamterene [9] -0.0445% [at 3.72 µM] | fluorescence, % of fluorescent control [8] -0.0728% [at 3.72 µM]

CC(C)COC(=O)C(C)C
inactive: Potency [2] | Potency [3] | Potency [4] | Potency [5] | Potency [10] | outcome [6] | outcome [7] | Potency [9] | outcome [8]

Cc1onc(-c2ccccc2)c1-c1ccc(S(N)(=O)=O)cc1
inactive: Potency [2] | Potency [3] | Potency [4] | Potency [5] | outcome [6] | outcome [7] | Potency [9] | outcome [8]

CCN1CCCC(OC(=O)C(c2ccccc2)c2ccccc2)C1 (configuration not stated)
inactive: Potency [2] | Potency [3] | Potency [4] | Potency [5] | fluorescence, relative to Rose Bengal [6] 0.0398% [at 18.6 µM] | fluorescence, % of fluorescein control [7] 0.107% [at 18.6 µM] | fluorescence, % of triamterene [9] 0.0169% [at 18.6 µM] | fluorescence, % of fluorescent control [8] -0.0352% [at 18.6 µM]

NCC[C@H](O)C(=O)N[C@@H]1C[C@H](N)[C@@H](O[C@H]2O[C@H](CN)[C@@H](O)[C@H](O)[C@H]2O)[C@H](O)[C@H]1O[C@H]1O[C@H](CO)[C@@H](O)[C@H](N)[C@H]1O
inactive: Potency [2] | Potency [3] | Potency [4] | Potency [5] | Potency [10] | outcome [6] | outcome [7] | Potency [9] | outcome [8]

CSc1ccc(C=O)cc1
inactive: Potency [2] | Potency [3] | Potency [4] | Potency [5] | Potency [10] | outcome [6] | outcome [7] | Potency [9] | outcome [8]

CC1CCN(CCCC(=O)c2ccc(F)cc2)CC1
inactive: Potency [2] | Potency [3] | Potency [4] | Potency [5] | Potency [10] | outcome [6] | outcome [7] | Potency [9] | outcome [8]

Nc1cc(N)cc(C(=O)O)c1
inactive: Potency [2] | Potency [3] | Potency [4] | Potency [5] | Potency [10] | outcome [6] | outcome [7] | Potency [9] | outcome [8]

OC/C=C/c1ccccc1
inactive: Potency [2] | Potency [3] | Potency [4] | Potency [5] | outcome [6] | outcome [7] | Potency [9] | outcome [8]

Reference: PubChem BioAssay (Tox21)
